# PubChem BioAssay (Tox21)
# Values joined by “and” are separate entries in the source; they are usually repeats but may differ in a detail not shown here. Equal entries are not always repeated. Records with an inconclusive call do not appear. A call without a number means that no potency is given here. Active and inactive are the calls of the source. The call rests on the fitted dose curve.
# Biological target: Thyrotropin receptor (Homo sapiens) (UniProt P16473)
# Experiment: qHTS assay to identify small molecule agonists of the thyroid stimulating hormone receptor (TSHR) signaling pathway (AID 1224843); further: nearly all actives have a fitted effect of over 45% in size
# Details: TSHR-HEK293 cells, cAMP HTRF, agonist mode, 30 min; series mostly up to 92.4 µM
# Summary of the method: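 HEK293/TSHR, 800 cells/well; cpd 30 min RT; add cAMP-d2 + anti-cAMP-cryptate, 1 h RT; fluorescence read on plate reader. 15-pt titration, n=3.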
# Potency means the concentration at half of the fitted maximal effect.
# Thyrotropin receptor (Homo sapiens), sequence (P16473 whole entry, looked up): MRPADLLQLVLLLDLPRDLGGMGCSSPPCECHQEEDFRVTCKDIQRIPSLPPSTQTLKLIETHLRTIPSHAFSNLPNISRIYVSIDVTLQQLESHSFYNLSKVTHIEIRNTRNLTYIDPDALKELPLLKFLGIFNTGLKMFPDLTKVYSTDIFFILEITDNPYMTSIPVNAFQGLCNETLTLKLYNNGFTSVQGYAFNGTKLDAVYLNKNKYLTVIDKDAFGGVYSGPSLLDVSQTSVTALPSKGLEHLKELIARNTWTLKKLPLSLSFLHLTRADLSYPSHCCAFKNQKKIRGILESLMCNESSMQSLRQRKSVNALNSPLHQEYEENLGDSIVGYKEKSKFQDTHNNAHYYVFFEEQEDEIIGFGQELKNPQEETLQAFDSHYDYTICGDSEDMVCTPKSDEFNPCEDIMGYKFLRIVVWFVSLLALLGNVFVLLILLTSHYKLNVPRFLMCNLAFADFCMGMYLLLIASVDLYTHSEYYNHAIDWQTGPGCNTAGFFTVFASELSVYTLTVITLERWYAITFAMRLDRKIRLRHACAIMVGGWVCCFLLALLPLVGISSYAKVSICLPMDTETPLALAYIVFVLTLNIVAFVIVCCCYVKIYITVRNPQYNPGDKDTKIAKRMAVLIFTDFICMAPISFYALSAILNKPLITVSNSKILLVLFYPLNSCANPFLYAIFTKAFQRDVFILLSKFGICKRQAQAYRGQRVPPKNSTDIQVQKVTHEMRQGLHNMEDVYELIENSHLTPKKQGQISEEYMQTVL
row,SMILES,Potency
1,N#CC(Br)Br,inactive
2,CCN(N=O)C(N)=O,inactive
3,Cc1cc(C)cc(C)c1,inactive
4,Oc1c(Cl)c(Cl)c(Cl)c(Cl)c1Cl,inactive
5,COP(=O)(OC)OC,inactive
6,CCC(C)(C)c1ccc(O)cc1,inactive
7,C1=Cc2cccc3cccc1c23,inactive
8,Oc1cc(Cl)ccc1Cl,inactive
9,Cc1ccc(OP(=O)(Oc2ccc(C)cc2)Oc2ccc(C)cc2)cc1,12.2 µM (active) and 30.6 µM (active)
10,CCN(CC)C(=O)/C(Cl)=C(\C)OP(=O)(OC)OC,inactive
11,Nn1cnnc1,inactive
12,O=[N+]([O-])c1cccc2ccccc12,inactive
13,N#CCCCl,inactive
14,O=S(=O)(Oc1ccc(Cl)cc1)c1ccc(Cl)cc1,inactive
15,C=C(C)C(=O)OCC1CO1 (stereo not drawn),inactive
16,Nc1cccnc1,inactive
17,O=Cc1ccco1,inactive
18,CCCCC(CC)COC(=O)Cl (stereo not drawn),inactive
19,Cc1cc(Cl)ccc1OCCCC(=O)O,inactive
20,N[C@@H](Cc1ccc(N(CCCl)CCCl)cc1)C(=O)O,inactive
21,O=C(Nc1ccc(Br)cc1)c1cc(Br)cc(Br)c1O,inactive
22,CCCCCCCCC(=O)NCc1ccc(O)c(OC)c1,inactive
23,Oc1ccc(-c2ccccc2)cc1,inactive
24,c1ccc(N=Nc2ccccc2)cc1,inactive
25,C#CCOS(=O)OC1CCCCC1Oc1ccc(C(C)(C)C)cc1 (stereo not drawn),12.2 µM (active) and 24.3 µM (active)
26,C#C[C@]1(O)CC[C@H]2[C@@H]3CCC4=CC(=O)CC[C@]4(C)[C@H]3CC[C@@]21C,inactive
27,Nc1ccncc1,inactive
28,O=C(CCl)c1ccccc1,69.6 µM (active)
